# According to PubChem BioAssay (NCATS):
# “And” between values parts separate entries of the source, which are not always exact repeats. Equal values may be shown once. Results filed as inconclusive are left out. Entries that show only a call come without a potency. The source made the active and inactive calls. The call rests on the fitted dose curve; in most records, active means well fitted curve in the direction sought with a large enough effect; inconclusive means small, poorly fitted or top-dose-only effect, or another doubt; inactive means no such curve, though single readings can be large; an effect the other way counts as inactive or inconclusive.
# Columns and labels:
# [1] = biological target: Tyrosine-protein kinase Yes (Homo sapiens) (UniProt P07947); assay: qHTS for small molecule inhibitors of Yes1 kinase: Primary Screen (AID 686947); further: nearly all actives have a fitted effect of over 60% in size; further: potency means the concentration at half of the fitted maximal effect
# Summary of the method: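 ADP-Glo luminescence readout; final 4 nM Yes1, 0.1 mM ATP, 0.3 mg/mL poly(E4Y), Tris pH 7.5, MgCl2, DTT, Brij-35. 20 min compound preincubation, 60 min reaction at RT. Normalized to DMSO wells with and without enzyme.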
# [2] = qHTS for small molecule inhibitors of Yes1 kinase: Counter Assay (AID 686950);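 further: no kinase present so only ADP-Glo detection of a fixed ADP amount is tested; luminescence from ADP-Glo reporting ADP in a fixed ATP and ADP mixture; series mostly up to about 77 µM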
# Summary of the method: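 Luminescence read-out from ADP-Glo quantifies a fixed ADP amount (0.02 mM ADP with 0.08 mM ATP) after 60 min at room temperature; signal is normalized between DMSO wells with ATP/ADP and with 0.1 mM ATP alone.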
# Sequence of Tyrosine-protein kinase Yes (Homo sapiens) (P07947 whole entry, looked up): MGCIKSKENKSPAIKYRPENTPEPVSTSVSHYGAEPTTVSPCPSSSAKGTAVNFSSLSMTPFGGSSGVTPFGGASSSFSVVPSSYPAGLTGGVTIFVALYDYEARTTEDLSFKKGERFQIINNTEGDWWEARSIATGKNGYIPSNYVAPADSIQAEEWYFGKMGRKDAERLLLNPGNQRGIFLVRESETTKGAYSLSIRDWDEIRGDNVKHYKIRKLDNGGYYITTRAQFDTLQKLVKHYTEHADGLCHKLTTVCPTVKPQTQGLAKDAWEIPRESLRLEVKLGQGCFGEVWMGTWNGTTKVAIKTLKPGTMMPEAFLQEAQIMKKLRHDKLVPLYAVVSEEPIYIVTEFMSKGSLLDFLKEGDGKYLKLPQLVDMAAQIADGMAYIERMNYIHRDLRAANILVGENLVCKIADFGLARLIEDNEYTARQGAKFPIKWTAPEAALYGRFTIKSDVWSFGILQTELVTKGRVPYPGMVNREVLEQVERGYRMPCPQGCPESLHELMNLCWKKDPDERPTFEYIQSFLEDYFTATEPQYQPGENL
SMILES,Potency [1],outcome [2]
CS(=O)(=O)CCNCc1coc(-c2ccc3ncnc(Nc4ccc(OCc5ccccc5)cc4)c3c2)c1,1.84 µM (active),inactive
COc1cc(C=NNc2ncnc3[nH]ncc23)ccc1O,0.232 µM (active),inactive
COC(=O)Nc1nc2ccc(Oc3cccc(NC(=O)Nc4cc(C(F)(F)F)ccc4F)c3)cc2[nH]1,11.6 µM (active),inactive
COc1cc(C=NNc2ncnc3c2cnn3C(C)C)ccc1O,0.184 µM (active),inactive
Fc1ccc(-c2ncn(C3CCNCC3)c2-c2ccnc(Oc3ccc(Oc4ccccc4)cc3)n2)cc1,inactive,inactive
CN(C)C(=O)OC1CNC(C#Cc2cc3ncnc(Nc4ccc(OCc5cccc(F)c5)c(Cl)c4)c3s2)C1 (configuration not stated),8.23 µM (active) and 7.33 µM (active),inactive
NC(=O)c1sc(-n2cnc3ccccc32)cc1OCc1ccccc1Br,18.4 µM (active),inactive
COc1ccc2c(-c3ccnc(Nc4cccc(OC(F)(F)F)c4)n3)cnn2n1,26 µM (active),inactive
Fc1ccc(-c2ncn(C3CCNCC3)c2-c2ccnc(Oc3ccc(F)c(F)c3)n2)cc1,inactive,inactive
COc1cc(N2CCN(C(C)C)CC2)ccc1Nc1nc(Nc2ccc(F)cc2C(=O)NCC(O)CO)c2cc[nH]c2n1 (configuration not stated),inactive,inactive
CCS(=O)(=O)c1ccc(OC)c(Nc2nccc(N(C)c3ccc4c(C)[nH]nc4c3)n2)c1,0.0519 µM (active),inactive
CNC(=O)c1cc(-c2ccc(F)cc2)cc(-c2ccc(S(=O)(=O)N3CCCC3)cc2)c1N,inactive,inactive
COC(=O)Nc1nc2ccc(Sc3ccc(NC(=O)Nc4cc(C(F)(F)F)ccc4F)cc3)cc2[nH]1,inactive,inactive
O=C1Nc2ccc(-c3cccnc3)cc2C1=Cc1cc(Br)c(O)c(Br)c1,0.412 µM (active),inactive
CN1CCN(C(=O)c2ccc(NC(=O)Nc3ccc(N(C)c4ccnc(Nc5ccc(CS(C)(=O)=O)cc5)n4)cc3)cc2)CC1,14.6 µM (active),inactive
COC(=O)c1sc(-n2cnc3cc(OC)c(OC)cc32)cc1OCc1ccccc1C(F)(F)F,0.654 µM (active),inactive

SMILES,Potency [1],outcome [2]
CCCN1CCC(c2ccc(Nc3nc(Nc4cc(F)ccc4C(N)=O)c4cc[nH]c4n3)c(OC)c2)CC1,inactive,inactive
CN1CCC(n2cnc(-c3ccc(F)cc3)c2-c2ccnc(NCCO)n2)CC1,inactive,inactive
CN1CCC(n2cnc(-c3ccc(F)cc3)c2-c2ccnc(N)n2)CC1,18.4 µM (active),inactive
O=C1NC(=O)C(c2ccc(Cl)cc2)=C1Nc1ccc(Cl)c(C(=O)O)c1,inactive,inactive
Cc1ccc(Nc2ccnc(Nc3cccc(C(N)=O)c3)n2)cc1O,0.0292 µM (active),inactive
O=C(OC1CNC(C#Cc2cc3ncnc(Nc4ccc5c(cnn5Cc5ccccc5)c4)c3s2)C1)N1CCOCC1 (configuration not stated),1.04 µM (active),inactive
O=C1NC(=O)C(c2cccc(Cl)c2)=C1Nc1ccc(O)c(Cl)c1,9.23 µM (active),inactive
CCNC(=O)OC1CNC(C#Cc2cc3ncnc(Nc4ccc(OCc5cccc(F)c5)c(Cl)c4)c3s2)C1 (configuration not stated),8.23 µM (active),inactive
COc1cccc(-n2ncc3c(NN=Cc4ccc(S(C)(=O)=O)cc4)ncnc32)c1,0.0923 µM (active),inactive
COc1ccccc1-c1cc(C=C2C(=O)Nc3ncc(Br)cc32)cc(Br)c1O,0.733 µM (active),inactive
NS(=O)(=O)c1ccc(N=Nc2c(O)[nH]c3cccc(CCc4ccncc4)c23)cc1,inactive,inactive
NC(=O)c1sc(-n2cnc3cc(C(F)(F)F)ccc32)cc1OCc1ccccc1Br,inactive,inactive
FC(F)(F)c1cccc(Nc2nccc(-c3cnn4nc(-c5ccccc5)ccc34)n2)c1,14.6 µM (active),inactive
c1ccc(-c2[nH]ncc2-c2ccnc(-c3ccc(OCCn4ccnc4)cc3)c2)nc1,4.63 µM (active),inactive
COc1cccc(-n2nc(C)c3c(NN=C(C)c4ccncc4)ncnc32)c1,inactive,inactive
